Results filed as inconclusive are left out. Where a call stands in place of a potency, no number is given. The source made the active and inactive calls. Calls follow the shape of the full dose curve.

The assay is described as follows: Confirmatory qHTS for Vero E6 cytotoxicity: counterscreen for inhibitors of SARS-S pseudo-typed particle cell entry. To be noted: cell viability; series mostly up to 57.1 µM. In general terms: In qHTS, concentration-response curves come from the screen itself.
With `CCCCCCCCCCCC[n+]1ccc2ccccc2c1`, the Potency is 3.83 µM (active). The figure for `CC[C@@]1(O)C(=O)OCc2c1cc1n(c2=O)Cc2c-1nc1ccccc1c2/C=N/OC(C)(C)C` is 17.1 µM (active); for `O=C(Nc1ccc([N+](=O)[O-])cc1Cl)c1cc(Cl)ccc1O` it is 0.857 µM (active); for `CCCN1C[C@H](C)[C@@H](O)[C@](C)(O)[C@@H](CC)OC(=O)[C@H](C)[C@@H](O[C@H]2C[C@@](C)(OC)[C@@H](O)[C@H](C)O2)C(C)[C@@H](O[C@@H]2O[C@H](C)C[C@H](N(C)C)[C@H]2O)[C@](C)(O)C[C@H]1C` (stereo partly drawn) it is “inactive”.

Consider `CC(C)C[C@H](NC(=O)[C@H](CCc1ccccc1)NC(=O)CN1CCOCC1)C(=O)N[C@@H](Cc1ccccc1)C(=O)N[C@@H](CC(C)C)C(=O)[C@@]1(C)CO1`, for which the Potency was 0.681 µM (active). Take `CCCCCCOC(=O)NC(=N)c1ccc(NCc2nc3cc(C(=O)N(CCC(=O)OCC)c4ccccn4)ccc3n2C)cc1`: the Potency entry was “inactive”. For `CC(C)OC(=O)[C@H](C)N[P@](=O)(CO[C@H](C)Cn1cnc2c(N)ncnc21)Oc1ccccc1`, the Potency result is “inactive”. The entry for `CN1CCC(=C2c3ccccc3CCc3sccc32)CC1` is “inactive”. The value for `N=C(N)c1ccc(OCCCCCOc2ccc(C(=N)N)cc2)cc1` was 21.5 µM (active); that for `COc1cc(N)c(Cl)cc1C(=O)NC1CCN(CCCOc2ccc(F)cc2)CC1OC` (stereo not drawn) was “inactive”; that for `CN1CCC[C@@H]1CCO[C@](C)(c1ccccc1)c1ccc(Cl)cc1` was “inactive”. The figure for `COc1cccc2c1C(=O)c1c(O)c3c(c(O)c1C2=O)C[C@@](O)(C(C)=O)C[C@@H]3O[C@H]1C[C@H](N)[C@H](O)[C@H](C)O1` is 13.6 µM (active); for `CCCCCCNC(=O)n1cc(F)c(=O)[nH]c1=O` it is “inactive”. `N#CC(c1ccc(Cl)cc1)c1c(Cl)cc(-n2ncc(=O)[nH]c2=O)cc1Cl` (stereo not drawn): the Potency is 24.1 µM (active). The value for `CN1CC[C@H](CN2c3ccccc3Sc3ccccc32)C1` was “inactive”; that for `O=C1CCc2ccc(OCCCCN3CCN(c4cccc(Cl)c4Cl)CC3)cc2N1` was “inactive”. With `Cc1cc(-n2c(=O)[nH]c(=O)n(C)c2=O)ccc1Oc1ccc(S(=O)(=O)C(F)(F)F)cc1`, the Potency result was “inactive”.

In the case of `CC(C)(C)NC(=O)[C@H]1CC[C@H]2[C@@H]3CC[C@H]4NC(=O)C=C[C@]4(C)[C@H]3CC[C@]12C`, the Potency entry was “inactive”.

For `C=CC(=O)Nc1cc(Nc2nccc(-c3cn(C)c4ccccc34)n2)c(OC)cc1N(C)CCN(C)C`, the Potency was 13.6 µM (active). The value for `OCCN1CCN(CC/C=C2/c3ccccc3Sc3ccc(C(F)(F)F)cc32)CC1` was “inactive”; that for `Nc1ccn([C@@H]2O[C@H](CO)[C@@H](O)C2(F)F)c(=O)n1` was “inactive”; that for `CCCCCCCCCCCCCC[n+]1ccc(C)cc1` was 4.29 µM (active). For the molecule `CC(=O)OCC1=C(C(=O)O)N2C(=O)[C@@H](NC(=O)Cc3cccs3)[C@H]2SC1`, the Potency entry was “inactive”. `CN(C)CCC=C1c2ccccc2C(C)(C)c2ccccc21`: the Potency result is “inactive”. The value for `COc1ccc(Cc2nccc3cc(OC)c(OC)cc23)cc1OC` was “inactive”; that for `COc1cc([C@@H]2c3cc4c(cc3C(O[C@@H]3O[C@@H]5CO[C@@H](c6cccs6)OC5[C@H](O)[C@H]3O)C3COC(=O)[C@@H]32)OCO4)cc(OC)c1O` (stereo partly drawn) was 24.1 µM (active). The entry for `O=c1ccc2ccccc2o1` is “inactive”. The entry for `CCN1CCN(Cc2ccc(Nc3ncc(F)c(-c4cc(F)c5nc(C)n(C(C)C)c5c4)n3)nc2)CC1` is “inactive”; for `C[C@H]1[C@H](OC(=O)CCC(=O)O)O[C@@H]2O[C@@]3(C)CC[C@H]4[C@H](C)CC[C@@H]1[C@@]24OO3` it is “inactive”. `C/C=C(/C)C(=O)O[C@H]1C(C)=CC23C(=O)C(C=C(CO)[C@@H](O)[C@]12O)[C@H]1[C@@H](C[C@H]3C)C1(C)C` (stereo partly drawn): the Potency result is “inactive”. The entry for `Cc1nn(C)c2c1C(c1ccccc1F)=NCC(=O)N2C` is “inactive”.

For the molecule `C[n+]1c2cc(N)ccc2cc2ccc(N)cc21` (tested in a mixture with another compound), the Potency is 10.8 µM (active). For `CC(C)OC(=O)OCOP(=O)(CO[C@H](C)Cn1cnc2c(N)ncnc21)OCOC(=O)OC(C)C`, the Potency result was “inactive”.

Values taken from PubChem BioAssay AID1479144 (National Center for Advancing Translational Sciences (NCATS), 2020).
